Laboratory results: PubChem BioAssay (Tox21)
Results filed as inconclusive are left out. Entries that show only a call come without a potency. Active and inactive are the calls of the source. Unless noted, the call rests on the fitted dose curve; in most records, active means well fitted curve in the direction sought with a large enough effect in the repeat runs; inconclusive means weak or mixed curves; inactive means no such curve, though single readings can be large; an effect the other way counts as inactive or inconclusive.

How the values were obtained:
[1] = qHTS assay to identify small molecule antagonists of the glucocorticoid receptor (GR) signaling pathway - cell viability counter screen (AID 720693); further: nearly all actives have a fitted effect of over 55% in size
[2] = qHTS assay for identifying genotoxic compounds that show differential cytotoxicity against isogenic chicken DT40 cell lines with known DNA damage response pathways - Rev3 mutant cell line (AID 743014); further: nearly all actives have a fitted effect of over 55% in size; further: potency means the concentration at half of the fitted maximal effect
[3] = qHTS assay for identifying genotoxic compounds that show differential cytotoxicity against isogenic chicken DT40 cell lines with known DNA damage response pathways - Rad54/Ku70 mutant cell line (AID 743015); further: nearly all actives have a fitted effect of over 60% in size; further: potency means the concentration at half of the fitted maximal effect
[4] = qHTS assay to identify small molecule antagonists of the androgen receptor (AR) signaling pathway - cell viability counter screen (AID 743033; further: nearly all actives have a fitted effect of over 45% in size)
[5] = qHTS assay to identify small molecule antagonists of the thyroid receptor (TR) signaling pathway - cell viability counter screen (AID 743064); further: nearly all actives have a fitted effect of over 50% in size; further: potency means the concentration at half of the fitted maximal effect
How it was run: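 In rat pituitary GH3.TRE-Luc reporter cells co-exposed to compound and 1 nM T3 for 23.5 h, cytotoxicity was assessed with CellTiter-Fluor in the same wells, read by fluorescence.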

[6] = qHTS assay to identify small molecule antagonists of the thyroid receptor (TR) signaling pathway (AID 743065); further: nearly all actives have a fitted effect of over 55% in size; further: potency means the concentration at half of the fitted maximal effect
How it was run: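 GH3.TRE-Luc rat pituitary cells carrying two TR response elements driving luciferase were plated for 4 h, given compound plus 1 nM T3 (final), and incubated 23.5 h at 37 C. ONE-Glo luminescence measured reporter inhibition; CellTiter-Fluor fluorescence tracked cytotoxicity.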

[7] = system: thyroid hormone receptor (rat, GH3 cells); test: qHTS assay to identify small molecule agonists of the thyroid receptor (TR) signaling pathway (AID 743066; calls by dose curve)
[8] = qHTS assay to identify small molecule antagonists of the estrogen receptor alpha (ER-alpha) signaling pathway - cell viability counter screen (AID 743074; calls by dose curve;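 further: HEK293 cells carrying ER-alpha-UAS-bla reporter stimulated with 17beta-estradiol; nearly all actives have a fitted effect of over 45% in size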)
[9] = qHTS assay to identify small molecule antagonists of the estrogen receptor alpha (ER-alpha) signaling pathway using the BG1 cell line - cell viability counter screen (AID 743081);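 further: compound given together with 17beta-estradiol as the ER stimulus; series mostly up to about 70 µM; nearly all actives have a fitted effect of over 45% in size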
Aromatase (Homo sapiens) = Aromatase (Homo sapiens) (UniProt P11511); test: qHTS assay to identify aromatase inhibitors (AID 743083); further: series mostly up to about 70 µM; nearly all actives have a fitted effect of over 55% in size
[10] = qHTS assay to identify small molecule antagonists of the androgen receptor (AR) signaling pathway using the MDA cell line - cell viability counter screen (AID 743041; further: nearly all actives have a fitted effect of over 45% in size)
How it was run: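 Viability counter screen run alongside the AR antagonist reporter: cells seeded 5 h before compound, R1881 added, 16 h incubation at 37C without CO2, fluorescent CellTiter-Fluor signal quantified.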

[11] = target: Androgen receptor (Homo sapiens) (UniProt P10275); test: qHTS assay to identify small molecule antagonists of the androgen receptor (AR) signaling pathway (AID 743035; active means well fitted inhibition curve with a large enough effect in the signal ratio in the repeat runs, not every such curve was filed as active; the % refers to the signal ratio)
How it was run: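 Using qHTS, AR-UAS-bla GripTite HEK293 cells received compound, then R1881, and were cultured 16 h at 37C/5% CO2 before a 2 h room-temperature LiveBLAzer B/G FRET substrate step and fluorescence measurement.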

[12] = target: Androgen receptor (Homo sapiens) (UniProt P10275); test: qHTS assay to identify small molecule agonists of the androgen receptor (AR) signaling pathway (AID 743036; active means well fitted activation curve with a large enough effect in the signal ratio in the repeat runs, with a control signal flat, not every such curve was filed as active; the % refers to the signal ratio)
How it was run: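 Cell-based FRET reporter assay: HEK293 line with a UAS-beta-lactamase construct, compounds added in DMSO, 16 h exposure at 37C, then 2 h substrate step at room temperature and fluorescence intensity read.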

[13] = target: Androgen receptor (Homo sapiens) (UniProt P10275); test: qHTS assay to identify small molecule agonists of the androgen receptor (AR) signaling pathway using the MDA cell line (AID 743040; further: nearly all actives have a fitted effect of over 20% in size)
How it was run: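 Luminescence from ONE-Glo, read after 30 min at room temperature, reflects MMTV-driven luciferase in MDA-kb2 cells (AR- and GR-responsive). Treatment lasted 16 h at 37C, 0% CO2.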

[14] = target: Androgen receptor (Homo sapiens) (UniProt P10275); test: qHTS assay to identify small molecule antagonists of the androgen receptor (AR) signaling pathway using the MDA cell line (AID 743042; further: nearly all actives have a fitted effect of over 55% in size)
How it was run: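 MDA-kb2 cells (human breast carcinoma, stably carrying an MMTV-luciferase reporter responsive to AR and GR) were plated at 3,000 cells/well and preincubated 5 hr at 37C, then given compound plus R1881 agonist for 16 h. ONE-Glo luminescence was read.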

[15] = target: Estrogen receptor (Homo sapiens) (UniProt P03372); test: qHTS assay to identify small molecule antagonists of the estrogen receptor alpha (ER-alpha) signaling pathway (AID 743069; active means well fitted curve in the direction sought with a large enough effect in the signal ratio in the repeat runs, not every such curve was filed as active; the % refers to the signal ratio)
How it was run: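 Estradiol-stimulated ER-alpha-UAS-bla HEK293 cells, 18 hr compound exposure at 37C. LiveBLAzer B/G substrate, 2 hr RT, fluorescence read.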

[16] = target: Estrogen receptor (Homo sapiens) (UniProt P03372); test: qHTS assay to identify small molecule agonists of the estrogen receptor alpha (ER-alpha) signaling pathway (AID 743075; calls by dose curve;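 further: HEK293 GripTite cells with ER-alpha and UAS-driven beta-lactamase reporter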)
[17] = target: Estrogen receptor (Homo sapiens) (UniProt P03372); test: qHTS assay to identify small molecule agonists of the estrogen receptor alpha (ER-alpha) signaling pathway using the BG1 cell line (AID 743079); further: nearly all actives have a fitted effect of over 20% in size
[18] = qHTS assay to identify small molecule antagonists of the estrogen receptor alpha (ER-alpha) signaling pathway using the BG1 cell line (AID 743080; calls by dose curve;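 further: BG1 cells stimulated with 17beta-estradiol alongside compound; series mostly up to about 70 µM; nearly all actives have a fitted effect of over 25% in size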)
How it was run: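 After 5 days in phenol-red-free 10% charcoal-stripped FBS medium, BG1-Luc-4E2 cells were seeded, left 24 h at 37 C, co-treated with compounds and 17beta-estradiol for 21.5 h, then assayed for viability and luciferase.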

[19] = qHTS assay for identifying genotoxic compounds that show differential cytotoxicity against isogenic chicken DT40 cell lines with known DNA damage response pathways - wild type cell line (AID 743012); further: potency means the concentration at half of the fitted maximal effect; nearly all actives have a fitted effect of over 60% in size
How it was run: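 Using parental DT40 (300 cells/well), compounds delivered in DMSO incubate 40 h at 37 C/5% CO2. CellTiter-Glo reagent then stands 30 min at room temperature, and luminescence gives cell viability.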

Sequence of Androgen receptor (Homo sapiens) (P10275 whole entry, looked up): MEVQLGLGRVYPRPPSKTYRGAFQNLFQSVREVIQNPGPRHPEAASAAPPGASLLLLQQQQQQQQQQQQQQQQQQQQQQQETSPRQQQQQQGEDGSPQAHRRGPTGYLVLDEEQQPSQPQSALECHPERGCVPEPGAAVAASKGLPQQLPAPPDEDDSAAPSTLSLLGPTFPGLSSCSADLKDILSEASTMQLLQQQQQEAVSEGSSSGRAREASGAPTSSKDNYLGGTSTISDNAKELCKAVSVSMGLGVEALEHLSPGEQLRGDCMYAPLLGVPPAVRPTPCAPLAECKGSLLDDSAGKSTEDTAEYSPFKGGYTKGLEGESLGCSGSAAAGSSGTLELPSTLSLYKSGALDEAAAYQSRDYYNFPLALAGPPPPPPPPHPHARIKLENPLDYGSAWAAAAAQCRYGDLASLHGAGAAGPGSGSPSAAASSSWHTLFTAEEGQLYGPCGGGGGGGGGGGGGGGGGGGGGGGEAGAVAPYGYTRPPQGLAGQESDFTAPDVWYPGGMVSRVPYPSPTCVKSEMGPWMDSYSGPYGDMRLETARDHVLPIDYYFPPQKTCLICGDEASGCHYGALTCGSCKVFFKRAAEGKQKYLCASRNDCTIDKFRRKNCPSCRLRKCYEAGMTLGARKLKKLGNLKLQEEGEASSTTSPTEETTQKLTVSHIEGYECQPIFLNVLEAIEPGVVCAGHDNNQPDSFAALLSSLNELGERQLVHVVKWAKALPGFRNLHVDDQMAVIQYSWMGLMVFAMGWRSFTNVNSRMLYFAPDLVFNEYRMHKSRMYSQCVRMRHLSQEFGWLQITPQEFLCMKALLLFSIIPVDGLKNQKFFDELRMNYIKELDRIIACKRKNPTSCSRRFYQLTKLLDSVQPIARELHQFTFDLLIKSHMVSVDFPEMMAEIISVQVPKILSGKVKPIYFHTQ
Sequence of Estrogen receptor (Homo sapiens) (P03372 whole entry, looked up): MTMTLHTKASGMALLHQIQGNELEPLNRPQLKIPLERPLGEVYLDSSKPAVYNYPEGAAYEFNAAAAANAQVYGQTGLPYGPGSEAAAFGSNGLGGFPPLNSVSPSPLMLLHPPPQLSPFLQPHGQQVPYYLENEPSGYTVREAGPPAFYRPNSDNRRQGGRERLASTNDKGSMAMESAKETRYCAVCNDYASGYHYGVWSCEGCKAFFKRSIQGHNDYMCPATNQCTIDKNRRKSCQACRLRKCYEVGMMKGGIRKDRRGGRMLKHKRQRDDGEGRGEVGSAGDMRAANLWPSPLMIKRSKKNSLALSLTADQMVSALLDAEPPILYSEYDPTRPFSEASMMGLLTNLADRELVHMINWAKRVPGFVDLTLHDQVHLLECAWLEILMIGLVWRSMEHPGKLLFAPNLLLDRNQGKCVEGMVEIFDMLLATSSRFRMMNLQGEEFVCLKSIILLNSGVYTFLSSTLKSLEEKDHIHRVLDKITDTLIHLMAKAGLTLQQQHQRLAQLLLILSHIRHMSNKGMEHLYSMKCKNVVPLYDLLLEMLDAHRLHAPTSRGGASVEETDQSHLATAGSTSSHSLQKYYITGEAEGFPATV
Sequence of Aromatase (Homo sapiens) (P11511 whole entry, looked up): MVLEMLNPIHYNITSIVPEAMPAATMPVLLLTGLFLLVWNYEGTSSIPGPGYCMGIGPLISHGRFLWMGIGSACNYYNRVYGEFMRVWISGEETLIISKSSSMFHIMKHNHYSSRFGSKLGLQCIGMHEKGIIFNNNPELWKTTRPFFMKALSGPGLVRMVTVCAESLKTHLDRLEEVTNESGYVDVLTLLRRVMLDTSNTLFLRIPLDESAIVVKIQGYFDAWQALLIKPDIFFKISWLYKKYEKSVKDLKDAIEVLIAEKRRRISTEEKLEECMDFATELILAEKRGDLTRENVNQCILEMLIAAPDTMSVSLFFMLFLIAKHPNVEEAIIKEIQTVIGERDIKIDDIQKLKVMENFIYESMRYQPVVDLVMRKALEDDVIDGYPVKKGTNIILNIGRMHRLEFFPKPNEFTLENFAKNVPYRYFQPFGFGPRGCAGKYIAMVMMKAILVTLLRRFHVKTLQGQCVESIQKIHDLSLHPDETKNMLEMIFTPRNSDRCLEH

Structure (SMILES)	outcome [1]	Potency [2]	Potency [3]	outcome [4]	Potency [5]	Potency [6]	outcome [7]	Potency [8]	Potency [9]	Potency (Aromatase (Homo sapiens))	Potency [10]	Potency [11]	outcome [12]	Potency [13]	outcome [14]	Potency [15]	outcome [16]	Potency [17]	outcome [18]	Potency [19]
CN1[C@@H]2CC[C@H]1CC(OC(=O)c1c[nH]c3ccccc13)C2 (some centres undefined)	inactive	inactive	inactive	inactive	23.7 µM (active)	26.6 µM (active)	inactive	inactive	inactive	inactive										
CN(C)CC[C@@H](c1ccc(Cl)cc1)c1ccccn1	inactive	inactive	inactive	inactive			inactive				inactive									
COC(=O)C(C)O (centres undefined)	inactive	inactive	inactive	inactive	inactive	inactive	inactive	inactive	inactive	inactive	inactive	inactive	inactive	inactive	inactive	inactive	inactive	inactive	inactive	
CC1(O)CSC(C)(O)CS1 (centres undefined)	inactive	61.1 µM (active)	61.1 µM (active)	inactive	inactive		inactive	inactive	inactive	inactive	inactive	inactive	inactive	inactive	inactive	inactive	inactive	inactive	inactive	
CN1CCC[C@@H]1Cc1c[nH]c2ccc(CCS(=O)(=O)c3ccccc3)cc12	inactive	33.5 µM (active)	29.8 µM (active)	inactive		21.1 µM (active)	inactive	inactive		inactive	inactive									
CS(=O)(=O)c1ccc([C@@H](O)[C@@H](CF)NC(=O)C(Cl)Cl)cc1	inactive	6.39 µM (active)	7.17 µM (active)	inactive	inactive	inactive	inactive	inactive	inactive	inactive	inactive					inactive	inactive	inactive		
Nc1ccc(Oc2ccc(N)c(N)c2)cc1	inactive	7.7 µM (active)	13.7 µM (active)	inactive			inactive	inactive	inactive								inactive			
O=C1CCCCC1C1CCCCC1 (centres undefined)	inactive	inactive	inactive	inactive		inactive	inactive	inactive	inactive	inactive	inactive						inactive	inactive	inactive	
CCOc1ccccc1N	inactive	inactive	inactive	inactive	inactive	inactive	inactive	inactive	inactive	inactive	inactive						inactive	inactive	inactive	
CC(C)O	inactive	inactive	inactive	inactive	inactive		inactive	inactive	inactive	inactive	inactive					inactive	inactive	inactive	inactive	
CCCN(CCC)C(=O)C(CCC(=O)O)NC(=O)c1ccccc1 (centres undefined)	inactive	inactive	inactive	inactive	inactive	inactive	inactive	inactive	inactive	inactive	inactive									
CN1C(=O)CC(c2ccccc2)C1=O (centres undefined)	inactive	inactive	inactive	inactive		inactive	inactive	inactive	inactive	inactive	inactive									
CC1=CC(=O)CC(C)(C)C1=O	inactive	inactive	inactive	inactive	inactive	inactive	inactive	inactive	inactive	inactive	inactive					inactive	inactive	inactive	inactive	
CCCCCCC	inactive	inactive	inactive	inactive	inactive			inactive	inactive	inactive	inactive					inactive	inactive	inactive	inactive	
CCCC1CCC(=O)O1 (centres undefined)	inactive	inactive	inactive	inactive			inactive	inactive	inactive	inactive	inactive									
Nc1cccc(S(=O)(=O)O)c1	inactive	inactive	inactive	inactive	inactive	inactive	inactive	inactive	inactive	inactive	inactive	inactive	inactive	inactive	inactive	inactive	inactive	inactive	inactive	
O=C(O)[C@@H]1CSCN1	inactive	inactive	inactive	inactive	inactive	inactive	inactive	inactive		inactive	inactive									
CC(C)NC[C@@H](O)COc1cccc2ccccc12	inactive						inactive	inactive	inactive	inactive	inactive									26.6 µM (active)
C=C(C)C(=O)OCCOP(=O)(O)O	inactive	inactive	inactive	inactive	inactive	inactive	inactive	inactive	inactive	inactive	inactive						inactive		inactive	
CCCc1c2oc(C(=O)O)cc(=O)c2cc2c(=O)cc(C(=O)O)n(CC)c12	inactive	inactive	inactive	inactive					inactive	inactive	inactive					inactive	inactive	inactive	inactive	
C=O	inactive	inactive	inactive	inactive	inactive	inactive	inactive	inactive	inactive	inactive	inactive									
